Source: PubChem BioAssay
Only some compounds are listed: those with a hit (about 2% of all), similar ones and a draw of the others.
SUMO Mot1 rescue – inhibitors of SUMOylation pathway: yeast Mot1-301 growth rescue; actives 1% (n = 320,000); S. cerevisiae Mot1-301 growth rescue, ATP luminescence, 38.5C; percent above DMSO median, 100 means doubled; growth rescue, % at 18.8 µM;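 active means every valid replicate shows activation above 250% relative to neutral control wells; inactive means the rest, any valid replicate at or below 250%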
PKA-R1A activ – activators of PKA-R1A complex; P00514+P68181; actives 0.083% (n = 340,000); PKA-R1A dissociation, Cy5-IP20 fluorescence polarization; scaled: DMSO 0%, 113 µM cGMP 100%; AID 504707; activation, % at 11.4 µM;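 active means percent activation above the mean of all tested compounds plus 3 SD, cut at about 19% in these data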;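 further: higher means more PKAc released from R1A so a rise in polarization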
MsrA act – activates bovine MsrA enzyme. purified bovine MsrA, absorbance read-out. activation, % at 10.6 µM. actives 0.3% (n = 360,000). AID 602163; in the data active means activation above about 7.5%
MsrA inhibitor – inhibits bovine methionine sulfoxide reductase A. purified bovine MsrA, absorbance read-out. inhibition, % at 15.5 µM. actives 0.75% (n = 360,000). AID 651718
PKA-R2B act – activates the human PKA-R2B holoenzyme complex | activation, % at 11.4 µM | actives 0.079% (n = 340,000) | PKA-R2B holoenzyme dissociation, Cy5-IP20 fluorescence polarization; R2B truncated from residue 108, S112A mutant; 0% DMSO only, 100% 113 µM cGMP | AID 504700;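 active means activation above a cutoff set at the mean over all compounds plus 3 SD, cut at about 18% in these data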;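 further: higher means more holoenzyme dissociation and a rise in polarization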
Target sequence (P31323 whole entry, looked up, other chains not shown, the tested form may be a part): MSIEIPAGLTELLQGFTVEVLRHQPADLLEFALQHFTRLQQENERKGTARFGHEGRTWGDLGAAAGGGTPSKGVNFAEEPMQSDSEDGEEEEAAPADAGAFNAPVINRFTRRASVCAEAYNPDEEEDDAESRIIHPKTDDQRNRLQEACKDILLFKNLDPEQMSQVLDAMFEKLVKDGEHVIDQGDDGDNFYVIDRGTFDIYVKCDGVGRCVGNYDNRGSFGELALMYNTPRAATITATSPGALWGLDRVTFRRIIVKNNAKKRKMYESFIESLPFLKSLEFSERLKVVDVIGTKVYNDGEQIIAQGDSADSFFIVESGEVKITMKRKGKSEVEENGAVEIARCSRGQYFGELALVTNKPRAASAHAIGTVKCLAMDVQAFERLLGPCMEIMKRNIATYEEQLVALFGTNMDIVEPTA
MsrA inh confirm – confirmation of bovine MsrA inhibitors; AID 651822; actives 41% (n = 2,300); shares compounds with MsrA inhibitor; purified bovine MsrA, absorbance read-out; inhibition, % at 15.5 µM;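 further: coupled to thioredoxin reductase with NADPH and selenocystamine and DMSO as substrate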
Of the large screens only hits and unclear results are named; the others gave an inactive call (follow-up assays come after a bar, where shown). Unless noted, no stated cut-off is given here; in the data, active means inhibition above about 4.5%; inactive means the rest.

CCOC(=O)N/N=C\C=C\c1ccc2c(c1)OCO2	MsrA inhibitor 7.3 | MsrA inh confirm 4.7
Cc1nn(CCC(N)=S)c2nc(-c3cccs3)cc(C(F)(F)F)c12	MsrA inhibitor 4.8 | MsrA inh confirm inactive
CC(/C=C/C=C/c1ccccc1)=N\NC(=O)c1cccnc1	MsrA inhibitor 7.6 | MsrA inh confirm 4.5
COCCN(Cc1ccc(C)cc1)C(=O)[C@H]1O[C@@H](n2cnc(C(N)=O)n2)[C@H](O)[C@@H]1O	none (no result: SUMO Mot1 rescue, PKA-R1A activ, MsrA act, PKA-R2B act)
COC(=O)N1C[C@H](OCCCOCc2ccccc2)[C@H]2C[C@@H]1c1ccccc1O2	none (no result: SUMO Mot1 rescue, PKA-R1A activ, MsrA act, PKA-R2B act)
Cn1c(NC(=O)/C=C\c2ccccc2)cc(=O)n(C)c1=O	MsrA inhibitor 5.3 | MsrA inh confirm inactive
Cc1ccc(C(=O)N/N=C/C=C/c2ccccc2)o1	MsrA inhibitor 8.8 | MsrA inh confirm 8.2
CCC(CC)C(C(=O)NCc1ccccc1)N1CCN(c2cccc(C)c2C)CC1 (stereo not given)	none (no result: SUMO Mot1 rescue, PKA-R1A activ, MsrA act, PKA-R2B act)
CC(C)Cn1cnc2c(Sc3c([N+](=O)[O-])ncn3C)nc(N)nc21	MsrA inhibitor 7.7 (no result: SUMO Mot1 rescue) | MsrA inh confirm inactive
Cc1ccc(N=Nc2c(N)nn(-c3ccccc3)c2N)cc1	MsrA inhibitor 5.0 | MsrA inh confirm inactive
CCSc1nnc(NC(=O)c2cccs2)s1	MsrA inhibitor 5.2 | MsrA inh confirm inactive
CCOC(=O)N1CCC(Nc2c(-c3ccc(C)cc3)c(=O)c2=O)CC1	MsrA inhibitor 4.9 | MsrA inh confirm inactive
Oc1ccc(/C=N\Nc2nncc(-c3ccccc3)n2)cc1	MsrA inhibitor 5.8 | MsrA inh confirm inactive
C#CCCCCCCC#CCN(C)C	none
Cc1ccc(C(=O)N2CCN(C)CC2)cc1[N+](=O)[O-]	none
O=C1CS/C(=N/N=C/c2cccs2)N1	MsrA inhibitor 6.4 | MsrA inh confirm inactive
CN(c1cccnc1)c1ccc(NC(=O)Cc2c[nH]c3ccccc23)cc1Br	none (no result: SUMO Mot1 rescue, PKA-R1A activ, MsrA act, PKA-R2B act)
CCN(CC)c1ccc(/C=N/NC(=O)Cc2ccc(OC)c(OC)c2)cc1	MsrA inhibitor 5.2 | MsrA inh confirm inactive
C#CCNC(=O)c1cc2cccnc2nc1N	none (no result: SUMO Mot1 rescue, PKA-R1A activ, MsrA act, PKA-R2B act)
Cc1cc[n+](-c2[nH]c(=O)sc2/C=N/N=C(\[O-])c2ccccc2)cc1	MsrA inhibitor 5.0 (no result: PKA-R1A activ, PKA-R2B act) | MsrA inh confirm inactive
O=C(CCSc1ccccc1)N1CCOCC1	none
O=c1[nH]c(-[n+]2ccccc2)c(/C=N/N=C(\[O-])c2ccccc2)s1	MsrA inhibitor 5.0 | MsrA inh confirm 5.2
CCc1ccc([C@H]2[C@@H]3C(=O)C[C@@H]4C(=O)NC(=O)[C@@H]4[C@@H]3CN2S(=O)(=O)c2ccc(C)cc2)cc1	none (no result: SUMO Mot1 rescue, PKA-R1A activ, PKA-R2B act)
CCCN1C=CC(=C/C=C(\C#N)C(=O)OCC)C=C1	none (no result: PKA-R1A activ, MsrA act, MsrA inhibitor, PKA-R2B act)
CCN(CC)c1ccc(/C=N/NC(=O)CNC(=O)/C=C/c2ccco2)cc1	MsrA inhibitor 6.3 | MsrA inh confirm 8.0
CN1CCCCC(NC(=O)c2ccc(C#N)cc2)C1=O (stereo not given)	none (no result: SUMO Mot1 rescue, PKA-R1A activ, MsrA act, PKA-R2B act)
CN(c1ccc(C(=O)NCC2CCCO2)cc1)S(=O)(=O)c1ccccc1 (stereo not given)	none
O=C(/C=C/c1ccco1)Nc1ccccc1C(=O)Nc1cccc(C(=O)O)c1	none
O=C1N/C(=N\N=C\c2cccs2)SC1Cc1cccc(Cl)c1Cl (stereo not given)	none
CCN(CC)c1ccc(/C=N/NC(=O)C2CC2)cc1	MsrA inhibitor 5.8 | MsrA inh confirm 5.5
NC(=O)N/N=C/C=C/c1ccccc1	none
c1ccc(C(Cc2nc(-c3cccnc3)no2)c2ccccc2)cc1	none
COc1ccc(/C=C2\Oc3cc(OCC(=O)N4CCC[C@H]4C(=O)O)ccc3C2=O)c(OC)c1OC	MsrA inhibitor 5.1 | MsrA inh confirm 5.5
O=[N+]([O-])c1cc(S(=O)(=O)N2CCCC2)ccc1O	none
O=C(NCc1ccccc1)[C@H]1CCCN1C(=O)[C@H]1CCCN1C(=O)c1cccc2ccccc12	none (no result: SUMO Mot1 rescue, PKA-R1A activ, MsrA act, PKA-R2B act)
O=C1c2cccc(Cl)c2C(=O)c2c1cccc2N1CCCC1	MsrA inhibitor 9.4 | MsrA inh confirm inactive
Cc1cc2ccccn2c1C(=O)Nc1ccccc1	MsrA inhibitor 5.1 | MsrA inh confirm inactive
CCCc1n[nH]c2c1/C(=N\OCC)CC(C)(C)C2	MsrA inhibitor 4.8 | MsrA inh confirm inactive
Cc1ccc(C(=O)N(C)[C@H]2C[C@H]3c4[nH]c5c(-c6ccccc6)cccc5c4CCN3C(=O)[C@H]2[C@H](C)O)cc1	none (no result: SUMO Mot1 rescue, PKA-R1A activ, MsrA act, PKA-R2B act)
COc1cc2c(c3c1c(=O)c1ccccc1n3C)C=CC(C)(C)O2	none (no result: SUMO Mot1 rescue, PKA-R1A activ, MsrA act, PKA-R2B act)
O=C(Cn1nnc(N2CCOCC2)n1)NN=Cc1ccccc1Cl	none (no result: SUMO Mot1 rescue, PKA-R1A activ, MsrA act, PKA-R2B act)
C=CCNc1ccc2c(c1)OC[C@@H](CC(C)C)NS2(=O)=O	none (no result: SUMO Mot1 rescue, PKA-R1A activ, MsrA act, PKA-R2B act)
CCN(Cc1nc2ccccc2n1C)c1ccccc1	none
O=c1[nH]c(=S)[nH]cc1S(=O)(=O)c1cccc(Cl)c1	MsrA inhibitor 5.8 | MsrA inh confirm inactive
COc1ccc(N(CCC#N)C(=O)/C(C#N)=C/c2cccs2)cc1	MsrA inhibitor 5.5 | MsrA inh confirm inactive
COCCCN1C(=O)C(=O)/C(=C(/O)c2ccc(OC)cc2C)C1c1cccnc1 (stereo not given)	MsrA inhibitor 4.8 | MsrA inh confirm inactive
CN(Cc1ccccc1)c1ncc(C=O)s1	MsrA inhibitor 7.5 | MsrA inh confirm 5.8
Cc1ccccc1-n1c(SCc2cccc(F)c2)nc2[nH]ncc2c1=O	MsrA inhibitor 7.2 | MsrA inh confirm 8.0
N#Cc1c(-c2ccc(Cl)cc2)c(C#N)c(=O)n(N)c1N	MsrA inhibitor 4.9 | MsrA inh confirm inactive
Cc1ccc(-n2c(N)c(C#N)c(-c3ccccc3)c(C#N)c2=O)cc1	MsrA inhibitor 4.9 | MsrA inh confirm inactive
CN1CCN(S(=O)(=O)c2ccc(NC(=O)c3cccs3)cc2)CC1	none
COc1ccc(OC)c(NC(=O)C2(C)CCN2C(=O)Cc2ccc(Cl)cc2Cl)c1 (stereo not given)	none (no result: SUMO Mot1 rescue, PKA-R1A activ, PKA-R2B act)
CCOC(=O)/C(C#N)=C1/C=CN(c2ccccc2)C=N1	MsrA inhibitor 5.6 | MsrA inh confirm 6.0
Cc1ccc(/C=N/NC(=O)c2cccs2)s1	MsrA inhibitor 6.7 | MsrA inh confirm 4.9
CSc1ccc(CN2CCC2(C)C(=O)Nc2cccc(Oc3ccccc3)c2)cc1 (stereo not given)	none (no result: SUMO Mot1 rescue, PKA-R1A activ, PKA-R2B act)
Cc1ccc(CN2CCC(N3CC(C)OC(C)C3)CC2)cc1 (stereo not given)	none
CCN(CC)c1ccc(-c2nc3cnccc3n2C)cc1	MsrA inhibitor 5.4 | MsrA inh confirm inactive
CC(=O)Nc1ccc(C=NNC(=O)c2ccc(NS(=O)(=O)c3cccs3)cc2)cc1	MsrA inhibitor 4.8 | MsrA inh confirm 7.1
Cc1ccccc1OCCCN1CCC(C(O)(c2ccccc2)c2ccccc2)CC1	none (no result: SUMO Mot1 rescue, PKA-R1A activ, MsrA act, PKA-R2B act)
O=C(N/N=C/C=C/c1ccccc1)c1cccnc1	MsrA inhibitor 5.3 | MsrA inh confirm 4.9
